# Reference: PubChem BioAssay (EPA / NIEHS)
# “And” between values parts separate entries of the source, which are not always exact repeats. Identical values can stand only once. Inconclusive results are not listed. The source made the active and inactive calls. How the source made its calls: active means hit-call score of the fitted dose curve at least 0.9, where 1 is the maximum; inconclusive means response in the unintended direction; inactive means score below 0.9.
# What was measured:
# [1] = target: human CYP2C9, CYP2C9 (gene 1559) (UniProt P11712); experiment: NVS_ADME_hCYP2C9: NovaScreen (NVS) CYP450-related Enzyme Activity (ADME) Assay for human CYP2C9 (AID 2283108)
# Summary of the method: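 Fluorescence readout of CYP2C9 activity (SF9-expressed human enzyme) at 0.75 h. The primary screen used 10 uM in duplicate, with concentration-response follow-up for actives; acetonitrile was the negative control.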
# [2] = target: Cytochrome P450 2C19 (Homo sapiens) (UniProt P33261); experiment: NVS_ADME_hCYP2C19: NovaScreen (NVS) CYP450-related Enzyme Activity (ADME) Assay for human CYP2C19 (AID 2283113);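 on AC50: potency for inhibition seen as loss of fluorescent signal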
# Summary of the method: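 Fluorescence intensity was measured 1 hour after chemicals were added to insect-cell-derived recombinant CYP2C19 with fluorogenic substrate. Decreased signal versus acetonitrile control was taken as reduced enzyme activity; initial testing used 10 uM in duplicate.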
# [3] = target: rat CYP2A2, Cyp2a2 (gene 24895) (UniProt P15149); experiment: NVS_ADME_rCYP2A2: NovaScreen (NVS) CYP450-related Enzyme Activity (ADME) Assay for rat CYP2A2 (AID 2283116)
# Summary of the method: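 Cell-free recombinant rat CYP2A2 activity with fluorogenic substrate, fluorescence read 0.2 h after dosing. Chemicals screened at 10 uM in duplicate, hits then run in concentration-response up to 20 uM; signal loss versus acetonitrile baseline.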
# [4] = target: human CYP2D6, CYP2D6 (gene 1565) (UniProt P10635); experiment: NVS_ADME_hCYP2D6: NovaScreen (NVS) CYP450-related Enzyme Activity (ADME) Assay for human CYP2D6 (AID 2283107)
# Summary of the method: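 Insect-cell recombinant enzyme + fluorogenic substrate, cell-free; 1 h incubation; fluorescence intensity readout. Acetonitrile = neg. ctrl/baseline. Single-point 10 uM, duplicate; follow-up concentration series.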
# [5] = target: Cytochrome P450 3A4 (Homo sapiens) (UniProt P08684); experiment: NVS_ADME_hCYP3A4: NovaScreen (NVS) CYP450-related Enzyme Activity (ADME) Assay for human CYP3A4 (AID 2283110)
# Summary of the method: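 Compounds were first screened in duplicate at 10 uM against recombinant CYP3A4 produced in insect cells, then actives were run in concentration series. Enzyme activity was measured by fluorescence after 0.33 hour, with acetonitrile as baseline.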
# [6] = target: rat CYP2C11, Cyp2c11 (gene 29277) (UniProt P08683); experiment: NVS_ADME_rCYP2C11: NovaScreen (NVS) CYP450-related Enzyme Activity (ADME) Assay for rat CYP2C11 (AID 2283118)
# Summary of the method: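 Cell-free recombinant rat enzyme with fluorescent substrate; readout 0.33 h after dosing, loss of signal versus acetonitrile control. Initial duplicate single-point at 10 uM; actives rerun in concentration series.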
# Sequence of rat CYP2A2, Cyp2a2 (gene 24895) (P15149 whole entry, looked up): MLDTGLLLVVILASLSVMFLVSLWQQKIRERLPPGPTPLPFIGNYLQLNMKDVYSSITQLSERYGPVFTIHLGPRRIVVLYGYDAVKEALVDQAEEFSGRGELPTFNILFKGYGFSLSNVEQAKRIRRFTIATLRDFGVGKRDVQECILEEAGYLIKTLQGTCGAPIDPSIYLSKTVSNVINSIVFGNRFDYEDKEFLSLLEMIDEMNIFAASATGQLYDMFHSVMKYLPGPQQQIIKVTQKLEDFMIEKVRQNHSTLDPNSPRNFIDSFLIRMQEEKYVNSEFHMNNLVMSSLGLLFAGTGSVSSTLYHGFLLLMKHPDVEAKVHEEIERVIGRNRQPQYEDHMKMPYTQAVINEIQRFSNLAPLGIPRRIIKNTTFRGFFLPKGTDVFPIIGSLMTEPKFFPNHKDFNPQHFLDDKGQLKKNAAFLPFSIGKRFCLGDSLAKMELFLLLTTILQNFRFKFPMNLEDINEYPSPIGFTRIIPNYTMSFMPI
# Sequence of human CYP2C9, CYP2C9 (gene 1559) (P11712 whole entry, looked up): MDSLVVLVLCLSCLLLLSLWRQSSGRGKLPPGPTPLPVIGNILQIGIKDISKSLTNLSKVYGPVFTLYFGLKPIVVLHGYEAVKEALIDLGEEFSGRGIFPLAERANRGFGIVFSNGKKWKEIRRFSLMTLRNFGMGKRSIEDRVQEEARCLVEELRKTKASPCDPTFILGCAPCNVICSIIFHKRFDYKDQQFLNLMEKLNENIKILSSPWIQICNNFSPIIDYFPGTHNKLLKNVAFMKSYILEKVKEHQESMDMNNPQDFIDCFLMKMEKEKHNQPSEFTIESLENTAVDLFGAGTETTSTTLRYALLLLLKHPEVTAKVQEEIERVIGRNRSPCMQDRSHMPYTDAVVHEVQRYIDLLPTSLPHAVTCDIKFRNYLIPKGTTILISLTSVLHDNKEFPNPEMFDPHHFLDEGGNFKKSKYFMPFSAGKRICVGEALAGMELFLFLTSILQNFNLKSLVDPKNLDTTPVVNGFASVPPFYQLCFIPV
# Sequence of Cytochrome P450 3A4 (Homo sapiens) (P08684 whole entry, looked up): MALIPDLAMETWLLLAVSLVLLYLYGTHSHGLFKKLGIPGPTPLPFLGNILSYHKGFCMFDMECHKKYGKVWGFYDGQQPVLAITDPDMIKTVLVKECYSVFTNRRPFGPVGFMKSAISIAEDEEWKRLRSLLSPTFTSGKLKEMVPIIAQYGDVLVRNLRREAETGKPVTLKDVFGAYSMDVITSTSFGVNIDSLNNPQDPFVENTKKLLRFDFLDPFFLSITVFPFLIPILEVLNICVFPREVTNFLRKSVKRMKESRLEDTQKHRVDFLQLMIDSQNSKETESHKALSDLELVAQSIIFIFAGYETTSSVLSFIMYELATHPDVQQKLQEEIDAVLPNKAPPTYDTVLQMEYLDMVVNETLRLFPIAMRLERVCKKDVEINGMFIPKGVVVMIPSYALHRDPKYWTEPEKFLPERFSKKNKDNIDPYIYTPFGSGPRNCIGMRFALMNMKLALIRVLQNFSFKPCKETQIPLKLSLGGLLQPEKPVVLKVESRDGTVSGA
# Sequence of rat CYP2C11, Cyp2c11 (gene 29277) (P08683 whole entry, looked up): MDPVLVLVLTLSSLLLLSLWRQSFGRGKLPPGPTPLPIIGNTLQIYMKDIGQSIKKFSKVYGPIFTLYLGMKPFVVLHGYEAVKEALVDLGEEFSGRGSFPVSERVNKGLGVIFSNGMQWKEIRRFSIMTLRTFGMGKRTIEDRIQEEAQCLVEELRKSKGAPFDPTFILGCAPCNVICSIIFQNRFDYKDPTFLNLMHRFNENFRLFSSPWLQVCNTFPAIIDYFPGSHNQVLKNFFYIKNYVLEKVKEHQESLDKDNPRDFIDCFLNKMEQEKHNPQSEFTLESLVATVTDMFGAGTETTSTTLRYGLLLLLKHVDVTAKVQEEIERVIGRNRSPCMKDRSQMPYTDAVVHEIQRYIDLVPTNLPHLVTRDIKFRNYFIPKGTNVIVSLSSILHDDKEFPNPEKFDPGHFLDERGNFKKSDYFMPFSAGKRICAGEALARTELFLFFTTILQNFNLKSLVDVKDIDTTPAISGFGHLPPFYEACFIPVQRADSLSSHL
# Sequence of human CYP2D6, CYP2D6 (gene 1565) (P10635 whole entry, looked up): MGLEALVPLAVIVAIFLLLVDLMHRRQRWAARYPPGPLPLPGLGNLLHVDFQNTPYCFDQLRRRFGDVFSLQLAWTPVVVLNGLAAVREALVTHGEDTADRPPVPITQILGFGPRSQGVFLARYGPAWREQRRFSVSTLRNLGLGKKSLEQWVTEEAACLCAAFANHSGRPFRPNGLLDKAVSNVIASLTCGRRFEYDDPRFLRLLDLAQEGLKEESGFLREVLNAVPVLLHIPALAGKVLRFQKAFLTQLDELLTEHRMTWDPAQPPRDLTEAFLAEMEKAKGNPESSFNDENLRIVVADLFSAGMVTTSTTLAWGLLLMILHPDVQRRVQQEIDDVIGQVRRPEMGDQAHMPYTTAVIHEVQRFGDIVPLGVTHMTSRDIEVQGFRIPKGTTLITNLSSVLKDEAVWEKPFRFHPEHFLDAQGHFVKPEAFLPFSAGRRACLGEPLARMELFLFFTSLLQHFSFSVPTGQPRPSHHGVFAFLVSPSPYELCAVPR
smiles,measurement,setting,value
COc1nc(C)nc(NC(=O)NS(=O)(=O)c2ccccc2CCC(F)(F)F)n1,outcome,[1],inactive
CCCCOC(=O)c1ccccc1C(=O)OCCCC,AC50,[2],6.73 µM (active) and 7.37 µM (active)
same,outcome,[3],inactive
CCON=C(CC)C1=C(O)CC(c2c(C)cc(C)cc2C)CC1=O (stereo not drawn),AC50,[2],3.37 µM (active)
CCCCNC(=O)OCC#CI,AC50,[2],1.81 µM (active) and 2.46 µM (active)
same,AC50,[3],5.3 µM (active) and 5.4 µM (active)
COc1nc(C)nc(NC(=O)NS(=O)(=O)c2ccccc2Cl)n1,outcome,[4],inactive
C#CCOS(=O)OC1CCCCC1Oc1ccc(C(C)(C)C)cc1 (stereo not drawn),outcome,[1],inactive
same,outcome,[5],inactive
same,AC50,[2],14.3 µM (active)
Oc1ccccc1-c1ccccc1,outcome,[3],inactive
Fc1ccc(Oc2ccnc3cc(Cl)cc(Cl)c23)cc1,outcome,[2],inactive
same,AC50,[6],15.6 µM (active)
CNC(=S)S,outcome,[1],inactive
same,AC50,[2],7.58 µM (active)
CCNc1nc(Cl)nc(NC(C)C)n1,AC50,[2],10 µM (active)
same,outcome,[3],inactive
CCOC(=O)C(Cl)Cc1cc(-n2nc(C)n(C(F)F)c2=O)c(F)cc1Cl (stereo not drawn),AC50,[2],10 µM (active)
